# Among all 3,300 compounds or so, about 50 (2%) were called active. The list is a sample of the results. Results with a measured potency or affinity are listed apart. Values without a mark were called inactive.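 Rule for the calls: active = concentration giving half-maximal inhibition at or below 20 micromolar; inactive = half-maximal concentration above 20 micromolar, or not dose tested.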
# Experiment: cytotoxicity toward Jurkat T cells, primary screen, cell-based, Jurkat E6.1, NIH starter set (AID 364);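 note: 100% = cells treated with 4 µM doxorubicin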
# Details: Jurkat E6.1 viability, ATP luminescence, 48 h; at 4 µM; stronger effect = higher value
row,Structure (SMILES),inhibition [%]
1,CCOC(=O)NC(Nc1sc2c(c1C(N)=O)CCCC2)(C(=O)OCC)C(F)(F)F (stereo unspecified),2.5
2,CC(C)c1cc(NCCN2CCOCC2)n2c(nc3ccccc32)c1C#N,14.6
3,O=P(Cc1nnco1)(c1ccccc1)c1ccccc1,1
4,CC(=O)Oc1ccccc1C1OCCN1C(C)=O (stereo unspecified),-17.2
5,Cc1ccc2nc(C(F)(F)F)c(C#N)c(N)c2c1,11.8
6,C/C(NC(=O)c1ccccc1F)=C1\C(=O)C[C@@H]2[C@H]1C2(C)C,-12.7
7,Cc1ccc(S(=O)(=O)NC(=O)NCc2ccc3c(c2)OCO3)cc1,7.5
8,CCN=C1SC(C(=O)Nc2ccc(Cl)c(Cl)c2)CC(=O)N1CC (stereo unspecified),-3.4
9,O=C(OCCN1CCOCC1)c1ccc(OCCN2CCOCC2)cc1,-3.3
10,Cn1c(/C(C#N)=C/Nc2ccccn2)nc2ccccc21,-8.5
11,Cc1cc(=O)oc(C)c1C(=O)NC12CC3CC(CC(C3)C1)C2,0.6
12,COc1ccc2c(c1OC)C(=O)OC2C1c2c(cc3c(c2OC)OCO3)CCN1C (stereo unspecified),2.6
13,O=C(O)CC(C(=O)OCC1CCCO1)N1CCOCC1 (stereo unspecified),11.6
14,COc1nc(N(C)S(=O)(=O)c2ccc(C)cc2)nc(C)c1Cl,2.3
15,COc1cccc(OC)c1-c1nn2c(-c3ccco3)nnc2s1,-5.6
16,Cc1ccc2[nH]c(CCN(C)C)c(CC#N)c2c1,-1
17,CC(=O)Nc1ccc(Oc2ccc3nc(C)[nH]c3c2)cc1,6.6
18,Cn1c(=O)n(C)c2cc(C(=O)c3ccccc3)ccc21,-1.7
19,Cn1c(=O)oc2cc(C(=O)c3ccccc3)ccc21,-2.2
20,CCC(=O)Nc1nc(C)c(Oc2ccccc2)c(=O)[nH]1,-13.8
21,CN1CCc2c(sc3ncn4nc(-c5ccccc5O)nc4c23)C1,2.9
22,CSc1cc(C)nc(N(C)C(C)=O)n1,-4.8
23,CC1(c2cnc(Nc3ccccc3)s2)CCC(=O)O1 (stereo unspecified),3.7
24,CC1CN(c2oc(-c3ccccc3Cl)nc2C#N)CC(C)O1 (stereo unspecified),-11.7
25,COc1ccc(/C(O)=C2/C(=O)C(=O)N(CCCN(C)C)C2c2ccccc2)cc1Cl (stereo unspecified),9.5
26,COc1cccc(C2/C(=C(\O)c3ccc4c(c3)OCCO4)C(=O)C(=O)N2CCCN(C)C)c1OC (stereo unspecified),-10.5

row,Structure (SMILES),inhibition [%]
1,C=CCn1cnc2c(c1=O)c1nc3ccccc3nc1n2-c1ccc(Cl)cc1,-1.6
2,CCCOC(=O)CSC1=C(C#N)C(c2ccc3c(c2)OCO3)CC(=O)N1 (stereo unspecified),29.3
3,CCCCOC(=O)CSC1=C(C#N)C(c2ccc3c(c2)OCO3)CC(=O)N1 (stereo unspecified),6.5
4,CSc1nc2[nH]c3c(c2c2nnnn12)CCCC3,1.2
5,CC(=O)Nc1cccc(NC(=O)CSc2nc(C)c(C)c(C)c2C#N)c1,-4.8
6,COc1cc(C2C3C(=O)N(c4ccc(F)cc4)C(=O)C3ON2c2ccccc2)ccc1O (stereo unspecified),2.1
7,COc1cccc(Cn2c(NCC(C)C)nc3c2c(=O)n(C)c(=O)n3C)c1,10.8
8,CCCCNc1nc2c(c(=O)n(C)c(=O)n2C)n1Cc1cccc(OC)c1,35.2
9,CN(C)CCNC(=O)C12CC3(C)CC(C)(CC(C)(C3)C1)C2,-4.1
10,CCOc1cccc(NC(=O)C2CC(=O)NC(=Nc3ccccc3)S2)c1 (stereo unspecified),15.4
11,Cn1c(=O)[nH]c(=O)c2c1nc(Br)n2CCSc1nnnn1-c1ccccc1,-0.6
12,ClC(Br)=C(n1cnc2ccccc21)n1cnc2ccccc21,3.1
13,CC(=O)CCn1c(=O)n(CCC(C)=O)c(=O)n(CCC(C)=O)c1=O,4
14,Clc1ccc2c(c1)C(N1CCNCC1)=Nc1ccccc1O2,2.2
15,CN1CCN(C2=Nc3ccccc3Oc3ccc(Cl)cc32)CC1,2.6
16,CC(C)CNC(=O)c1c(N)n(/N=C/c2cccnc2)c2nc3ccccc3nc12,-0.2
17,COc1cccc(C2C(C(=O)c3sc(C)nc3C)=C(O)C(=O)N2CCN2CCOCC2)c1OC (stereo unspecified),3.5
18,CN(C)c1oc(-c2cccs2)nc1C#N,5.5
19,COc1ccc(-n2c(=O)c3c4c(sc3n3c(C)nnc23)CC(C)CC4)cc1 (stereo unspecified),-5
20,COc1ccc(Nc2nc(Nc3ccc(OC)cc3)nc(-n3[nH]c(=O)c(C)c3C)n2)cc1,4.5
21,COc1ccc(Nc2cc(C)nc3ccccc23)cc1,6.3
22,Cc1[nH]c2ccc(F)cc2c(=O)c1SC(F)(F)C(F)C(F)(F)F (stereo unspecified),1.9
23,COc1ccc(C(=O)c2oc3nc(C)cc(C)c3c2N)cc1,-3.3
24,C=CCn1c(SCc2c(F)c(F)c(F)c(F)c2F)nc(O)cc1=O,-3.4
25,CC(C)C(C(=O)Nc1ncn[nH]1)N1C(=O)c2ccccc2C1=O (stereo unspecified),1
